# This is a sample that favours compounds with a hit; in the whole collection about 1.4% have one here.
# NPR1 activator: GC-A stimulated cGMP production enhancers – HEK293 GC-A cells, cGMP TR-FRET, EC30 ANP, primary screen; 370,000 compounds, 0.14% hits; Atrial natriuretic peptide receptor 1 (Homo sapiens), P16066; 0% at EC30 ANP, 100% saturating ANP; AID 1671463, 2021; activation, % at 10 µM; in the data active = activation above about 40%
# NPR2 activator: human GC-B receptor activators, primary screen, HEK293 GC-B cells, cGMP TR-FRET, EC30 CNP; AID 1920062, 2024; Atrial natriuretic peptide receptor 2 (Homo sapiens), P20594; activation, % at 10 µM; 370,000 compounds, 0.11% hits; 0% at EC30 CNP, 100% saturating CNP;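 active = activation at 10 µM reaching about 35% in either raw or pattern-adjusted values, limit read from the data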
# FAS-TE inh: FAS thioesterase domain inhibitors, primary screen, biochemical, fluorescence intensity, uHTS; Fatty acid synthase (Homo sapiens), P49327; recombinant FAS-TE, OMFH fluorogenic substrate, fluorescence endpoint; inhibition, % at 15 µM; 360,000 compounds, 0.67% hits;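 active = compounds whose normalised, plate-corrected inhibition of enzyme fluorescence in the single-dose primary screen is 50% or more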;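 also: 0% = DMSO with enzyme and 100% = substrate without enzyme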
# A3A deaminase: APOBEC3A ssDNA deaminase inhibitors, primary screen, selectivity assay for APOBEC3G inhibitor project, biochemical, FAM/TAMRA oligo cleavage fluorescence; recombinant A3A, FAM/TAMRA ssDNA deamination fluorescence; 330,000 compounds, 0.41% hits; inhibition, % at 20 µM;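 active = at least 40% inhibition at 20 µM here, with at most 30% in a related deaminase screen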;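 also: plate controls were A3A with DMSO for no effect and wells lacking A3A enzyme for full effect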
# APOBEC3G inh: APOBEC3G DNA deaminase inhibitors, primary screen, biochemical, fluorescence, single-stranded DNA substrate, uHTS | inhibition, % at 20 µM | AID 493012, 2011 | recombinant A3G, ssDNA deamination FAM/TAMRA fluorescence | DNA dC->dU-editing enzyme APOBEC-3G (Homo sapiens), Q9HC16 | 330,000 compounds, 0.28% hits;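 active = inhibition of at least 40% at 20 µM, with no more than 30% in the related APOBEC3A deaminase screen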;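 also: plate controls were DMSO wells with A3G for no effect and wells lacking A3G enzyme for full effect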
# A3G conf: APOBEC3G deaminase inhibitor retest, confirmation, biochemical, fluorescence, single-stranded DNA substrate, single concentration | AID 493152, 2011 | inhibition, % at 20 µM | shares compounds with APOBEC3G inh | recombinant A3G ssDNA deaminase, UDG/FAM-TAMRA fluorescence | 890 compounds, 72% hits;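 active = inhibition reaching a set limit in any replicate at 20 µM, the limit being 80% of the first screen's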
# UDG A3G counter: E. coli UDG inhibitors, confirmation, counter-screen for APOBEC3G inhibitor project, biochemical, single concentration, fluorescence, FAM/TAMRA oligo; AID 504715, 2011; shares compounds with APOBEC3G inh; UDG counterscreen; 710 tested, under 10 active; inhibition, % at 20 µM;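 active = compounds giving 40% or more inhibition at 20 µM in any one of the three replicates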;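 also: plate controls were DMSO wells with UDG and oligo for no effect and DMSO wells lacking both for full effect; inhibitors lower the FAM signal released by uracil excision and alkaline cleavage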
# An asterisk follows results filed as active; . = no result given.
SMILES,NPR1 activator,NPR2 activator,FAS-TE inh,A3A deaminase,APOBEC3G inh,A3G conf,UDG A3G counter
COc1ccccc1CCC[C@@H](CCS(=O)(=O)C(C)C)CC1CCCCC1,-1,4,.,.,.,.,.
CC(/C=N\NC(=O)CSc1nnc(-c2ccc(Br)cc2)n1-c1ccccc1)=C\c1ccco1,-4,-10,.,.,.,.,.
COC(=O)C1=C(C)N(C)C(=NCc2ccc(C(F)(F)F)cc2)NC1c1cccc(F)c1 (stereo not drawn),-1,-3,.,.,.,.,.
N#Cc1cc2c([nH]c1=S)CCCC2,3,3,-11,2,67*,78*,3
O=C(O)c1ccc2c3c(ncnc13)-c1ccccc1C2=O,.,.,.,1,61*,41*,2
O=C(NCc1cccnc1)C(=O)NCC(c1ccco1)N1CCN(c2ccc(F)cc2)CC1 (stereo not drawn),1,12,0,-2,42*,-10,-2
COc1ccc2c(c1)CCCN2C(=O)C1CCCN(S(=O)(=O)c2ccc(C(C)(C)C)cc2)C1 (stereo not drawn),2,-2,.,.,.,.,.
S=c1[nH]c(-c2ccccc2)cn1/N=C/c1cccnc1,-8,-10,0,-9,50*,73*,2
Cc1cc(O)cc(=O)n1-c1cccc([N+](=O)[O-])c1,4,1,.,.,.,.,.
COc1cc(/C=N/n2c(-c3n[nH]c4c3CCC4)n[nH]c2=S)ccc1O,-3,-2,-7,-2,47*,58*,2
CCOc1ccc(C(=S)NC2CCCCC2)cc1OCC,2,1,0,-1,56*,49*,-1
O=C(O)c1ccc(/C=N/n2cc(-c3ccccc3)[nH]c2=S)cc1,1,4,-4,-5,58*,80*,-4
CC(C)CN1C(=O)[C@@]2(CC(=O)N(C)C2c2ccccc2)c2cc(-n3cc(C(C)(C)O)nn3)ccc21 (stereo partly drawn),2,0,.,.,.,.,.
CC(=O)C(Sc1nn(C)c(=S)s1)C(=O)Nc1ccccc1 (stereo not drawn),-1,1,-2,2,57*,40*,-5
CC(C)(C)c1ccc(S(=O)(=O)N2CCC(C(=O)NCC3COCCO3)CC2)cc1 (stereo not drawn),-1,-4,.,.,.,.,.
S=c1[nH]nc(COc2ccccc2)n1/N=C/c1ccncc1,-4,-12,-4,-7,62*,82*,-2
CCC(=O)NC1=C(Cl)C(=O)C(NC(=O)CC)=C(Cl)C1=O,7,9,-1,-4,87*,96*,-2
CCN1CCN(c2ccc(S(=O)(=O)N3CCOCC3)cc2NC(=O)/C=C/c2ccc(C)cc2)CC1,-7,-5,4,2,-1,.,.
Nc1c(C(=O)N2CCOCC2)sc(=S)n1-c1ccccc1,3,3,-9,0,52*,31*,-4
C=CCN(C)CC#Cc1ccc(C)cc1,3,-10,.,.,.,.,.
CCn1c(C)c(CS(=O)(=O)c2ccccc2)[nH]c1=O,-3,-2,-3,0,49*,87*,-3
COC(=O)[C@H](CC(C)C)NC(=O)c1cc2c(cn1)[nH]c1ccccc12,7,4,7,1,58*,63*,.
COC(=O)N1CCc2c(sc(NC(=O)C3COc4ccccc4O3)c2C(N)=O)C1 (stereo not drawn),-1,0,5,2,50*,21*,-4
O=C1/C(=C\c2cccc(O)c2O)SC(=S)N1Cc1ccccc1,3,6,27,2,62*,59*,-3
COC(=O)C1=C(C)N(Cc2ccccc2C(F)(F)F)C(=NCc2ccccc2C(F)(F)F)NC1c1cccc(C(F)(F)F)c1 (stereo not drawn),-5,8,.,.,.,.,.
SMILES,NPR1 activator,NPR2 activator,FAS-TE inh,A3A deaminase,APOBEC3G inh,A3G conf,UDG A3G counter
C[C@H](CCC(=O)N(c1ccccc1)c1ccccc1)CC1CCCCC1,-2,3,.,.,.,.,.
COc1cc(-c2nnc(SCC(=O)NN=Cc3c[nH]c4ccccc34)n2-c2ccccc2)cc(OC)c1OC,-8,-14,.,.,.,.,.
COc1nccnc1NS(=O)(=O)c1ccc(N=Cc2c(C)[nH]n(-c3ccccc3)c2=O)cc1,-1,-2,-7,1,-3,.,.
CN(C)CCCN1C(=O)C(=O)/C(=C(/O)c2ccncc2)C1c1ccccc1 (stereo not drawn),11,10,-3,-14,-5,.,.
CCn1c2ccccc2c2cc(NC(=O)COC(=O)c3cccc(F)c3F)ccc21,0,-10,.,.,.,.,.
CCCCN1C(=O)C2(NNc3ccccc3O2)c2ccccc21 (stereo not drawn),-3,-7,3,1,43*,5,.
C=C(C)C(=O)Nc1cccc(C2=NOC3(C2)C[C@@H](C(N)=O)N(C(=O)C(=C)C)C3)c1 (stereo partly drawn),4,4,-11,13,88*,92*,2
COc1ccc(N2CCN(C(CNC(=O)C(=O)NCc3cccnc3)c3ccco3)CC2)cc1 (stereo not drawn),1,10,-5,12,-3,.,.
CCOC(=O)C1=C(C)N(c2ccc(OC)cc2)C(=O)/C1=C\c1ccc(O)c(OCC)c1,6,2,2,0,67*,3,.
Cc1cc(-c2n[nH]c(=S)n2/N=C/c2sccc2C)n[nH]1,-1,-10,-13,-4,57*,86*,17
CCOC(=O)c1c(NC(=O)CSc2nnc(-c3ccc(OC)cc3)o2)sc2c1CCC2,-2,-11,19,-3,-2,.,.
Cc1cc(=S)[nH]c2c(C)cccc12,11,7,-8,-2,79*,-1,-6
COc1ccc(-c2nc(=S)[nH][nH]2)cc1OC,0,0,-4,-15,61*,93*,2
CC(=O)Nc1ccc(NC(=O)C(C)OC(=O)c2cccc(S(=O)(=O)N3CCCCC3)c2)cc1 (stereo not drawn),2,2,-2,2,1,.,.
Nc1cc(S(=O)(=O)Nc2cc(Cl)ccc2Cl)ccc1N1CCOCC1,6,6,-4,1,48*,34*,6
CCN(CC)C(=O)CC[C@@H]1CC[C@]2(CCCN(C(=O)c3cccnc3)C2)O1,3,-4,.,.,.,.,.
COC(=O)c1ccccc1NC(=O)c1sc(=S)n(C)c1N,8,-16,13,-1,40*,41*,4
S=c1[nH]nc(NCCCN2CCOCC2)s1,3,0,-4,-4,44*,47*,-37
Cc1ccc(-n2sc3ccccc3c2=O)cc1,4,16,-14,2,77*,71*,-4

# Screening data deposited in PubChem BioAssay by Sanford-Burnham Center for Chemical Genomics.
